Columns and labels:
Assay in all cases: PBM binding z-score (relative to random genomic background probes); higher = stronger binding; sequences stand for … in GC…GCGATTGACAGCGTAGAATGAAGG
[1] = tested on: PPARg:RXRa DBDmut IVT, anti-RXR (DBD mutation: RXRa K156A/R161A, NR concentration 270 nM, RXRa partner concentration 90 nM)
How it was run: (§1)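 Probes were double-stranded and carried 34-nt variable regions with direct-repeat seeds, single-nucleotide variants, half-site ablations and random human genomic background sequences, printed on custom Agilent 4×180K protein-binding microarrays. Arrays were incubated 1 h with ligand-free nuclear receptor dimers in PBS pH 7.4, 2% milk, 0.02% Triton X-100, 1 mM DTT, 0.2 mg/mL BSA and 0.4 mg/ml salmon testes DNA. Antibodies against each partner (one per run) detected binding, and scanned fluorescence was regression-normalized. Binding z-scores use the random background probes as reference.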

[2] = tested on: PPARg:RXRa IVT, anti-PPARg (NR concentration 270 nM, RXRa partner concentration 90 nM)
How it was run: as §1

[3] = tested on: PPARg DBDmut:RXRa IVT, anti-PPARg (DBD mutation: PPARg1 K132A/R137A, NR concentration 270 nM, RXRa partner concentration 90 nM)
How it was run: as §1

[4] = tested on: PPARg DBDmut IVT, anti-PPARg (DBD mutation: PPARg1 K132A/R137A, NR concentration 270 nM)
How it was run: as §1

[5] = tested on: PPARg homodimer (NR concentration 180 nM)
How it was run: as §1

[6] = tested on: PXR:RXRa (NR concentration 270 nM, RXRa partner concentration 90 nM)
How it was run: as §1

[7] = tested on: PXR homodimer (NR concentration 270 nM)
How it was run: as §1

[8] = tested on: RARa:RXR (NR concentration 270 nM, RXRa partner concentration 90 nM)
How it was run: as §1

[9] = tested on: RARa homodimer (NR concentration 270 nM)
How it was run: as §1

[10] = tested on: RARb:RXRa (NR concentration 270 nM, RXRa partner concentration 90 nM)
How it was run: as §1

Sequence	PBM binding z-score [1]	PBM binding z-score [2]	PBM binding z-score [3]	PBM binding z-score [4]	PBM binding z-score [5]	PBM binding z-score [6]	PBM binding z-score [7]	PBM binding z-score [8]	PBM binding z-score [9]	PBM binding z-score [10]
CCTAGCAGGCCAGGGGCACTCAAGCATTTCGCTT	0.0628	-0.609	-1.68	-1.6	-1.02	-0.801	-0.66	-0.684	-1.15	0.377
TAGCCTAGATCATTGGGCCAGTATAGTACGCATC	0.771	0.88	0.335	-0.32	-0.814	-0.775	-0.695	-0.564	-0.292	-1.15
CCAGACAGGTGAGAAGGTAACTCACCCTCGATTA	0.889	0.707	-0.339	-0.245	0.968	0.325	0.219	0.748	0.925	0.764
ACAGACAGTTGAGTGAAGGTAACTCAGCTGGACG	-0.279	0.038	-0.108	-0.693	-0.3	-0.386	-0.571	-0.397	-0.00601	-0.0285
CAGCCTAGGTCAGGGCCAGTCTAGGAGGAACGTT	1.23	1.44	-1.02	-1.49	0.16	0.386	-0.83	1.06	-0.6	3.28
TCATATAGGTAAATGTGAAAGTCGAACGATATGA	3.33	2.26	1.69	1.36	0.31	0.168	-0.0723	0.602	0.286	0.153
CCGACTGGGGCAAAGGTTGCCATACTCAGTACGA	4.21	4.73	-0.511	-0.658	0.733	0.388	-0.135	1.14	-0.228	1.03
CCAGACAGGTAAAAGGTAACTCAGTCTGGTACGC	0.377	0.821	-0.535	-0.566	0.614	0.265	0.0427	0.712	0.346	0.382
TCTAGTTGGTCACGGAGGTCACCCACGACGGGTA	2.32	4.17	1.19	1.25	3.92	4.61	1.6	4.66	1.42	3.89
TCTGCTAGGTCAGTTGATCAGCTAACGAGCTGCC	2.51	2.27	0.428	-0.296	-0.547	0.199	-0.78	0.424	-1.32	3
GGAACGAGGGCAAGTTGATAGAAGAGTTTGATGG	3.6	2.75	-0.45	0.0544	0.482	0.801	0.693	0.45	0.336	2.64
CCTAGCAGGCCAATCTGGTTCACTCAAGGCTTGA	1.85	0.21	-1.28	-0.685	-0.281	0.784	-0.545	0.161	-0.882	0.201
AGTCAAAGTTCACCAGGTAACGTAAGATTCAGCT	1.37	4	1.09	1.39	3.02	4.67	2.63	4.15	1.72	5.18
ATCTCTAGGTAACGAGTTCAGTGAAAGAGAGGAC	4.09	3.44	0.909	0.668	0.806	2.31	2.89	0.857	0.668	1.35
TCTAGTTGGGCACGGAGGTCACACACGACGGGTA	1.69	2.93	1.02	-0.0176	2.73	3.91	0.835	4.24	0.793	3.36
CGAACTGGGTCATTGACAGGACAGTGAATAGTAA	7.7	7.88	1.06	1.35	0.71	1.41	0.347	2.18	0.276	2.92
AGTGAAAGTTCATCTAGGTAACGTAAGATATGCT	0.529	3.41	1.8	1.64	2.58	4.68	6.78	3.24	1.4	4.63
TCTATTAGTTGATTAGGGCATCCGAAACAGCGGA	2.14	1.16	0.865	0.919	1.28	0.607	0.652	0.754	1.52	0.788
ATCTCTAGGTAAGACTCAGTTCAGTGGAGAACGC	1.76	1.05	0.655	0.595	1.2	1.32	1.24	0.355	0.601	0.727
TCGAGTAGGTTAGGGGCATTCAAAATGGCGTCGA	2.11	1.45	-0.544	-0.184	0.857	0.792	0.65	0.797	0.0472	1.24
GCTAGGAGGCCATTTGGGTCACTCAATGACGGGC	1.91	2.38	-0.861	-0.88	0.287	1.21	1.1	1.04	-0.719	1.95
GCTGCTGGGTCAGGTTGGTCAGCTAACGGGTACG	1.8	1.47	-0.97	-0.347	0.551	0.0327	-0.0848	0.539	-0.315	2.84
GCATATAGGTAATACAAGGTGAAGGTCCGATTGT	4.57	3.17	0.671	0.932	0.421	0.391	0.248	1.23	0.491	0.573
ACAGACAGGTTATGAAGGTAACTCAGGCTATCAT	0.3	0.659	0.714	0.581	0.432	0.377	0.271	0.863	0.217	0.899

— the supplement of paper PMC6555819
